KB-3-1 tox: KB-3-1 parental cell cytotoxicity; KB-3-1 viability, CellTiter-Glo ATP luminescence, 72 h; Potency, µM (series often up to 46.1 µM), most hits filed as cytotoxic; 400,000 compounds, 1.4% hits; AID 1347075; further: on the % scale 0 is the no-effect control and ±100 the full control effect; nearly all actives have a fitted effect of over 60% in size
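Viability of parental KB-3-1 cells, measured by CellTiter-Glo luminescence, followed a 72 h incubation at 37 °C with pinned compounds in phenol-red-free DMEM containing 10% FBS.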
HT1080 IDH1KD tx: toxicity to HT-1080 IDH1 knockdown cells (counter line); HT-1080 IDH1 knockdown viability, ATP luminescence, 48 h; Potency, µM (top dose mostly 46.1 µM), for inactives: at the top dose activity, negative = toxicity, most hits filed as cytotoxic; 360,000 compounds, 2% hits; AID 686971;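 further: 0% = DMSO wells and -100% = cell-free medium wells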
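HT-1080-IDH1KD cells (IDH1 knocked down), 750/well in RPMI with 5% FBS, treated with compound 48 h at 37 degrees C. Viability by CellTiter-Glo luminescence, normalised to DMSO and no-cell wells; concentration-response curves classed.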
SW480 rereplic: inducers of DNA re-replication in SW480 colon cancer cells | SW480 DNA re-replication, Hoechst DNA content imaging, 48 h | Potency, µM (top dose mostly 46.1 µM), for inactives: top-dose re-replication activation, most hits filed as activators | 340,000 compounds, 1.8% hits | AID 624297; further: % of control where 0% means no effect; nearly all actives have a fitted effect of over 55% in size
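Readout is total intensity of Hoechst-stained nuclei, excited at 405 nm and collected at 500-530 nm. Compound treatment lasted 48 hr at 37 C in 5% CO2 before staining.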
HT1080-NT tox: kills 2HG-producing HT-1080-NT fibrosarcoma cells; HT-1080-NT fibrosarcoma viability, CellTiter-Glo ATP luminescence, 48 h; Potency, µM (doses to about 46.1 µM), for inactives: at the top dose activity, negative = less viability, hits mostly cytotoxic; 360,000 compounds, 1.6% hits;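 further: NT is the 2HG producing partner of a matched IDH1 knockdown line; 0% = DMSO-treated cells and -100% = media-only wells without cells; nearly all actives have a fitted effect of over 55% in size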
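Compounds were tested in concentration-response format on HT-1080-NT cells for 48 hours at 37 degrees C. Cell viability came from CellTiter-Glo luminescence; curves were classified by r2, response magnitude and activity.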
KB-V1 cytotox: KB-V1 MDR subline cytotoxicity; KB-V1 MDR cells viability, CellTiter-Glo, 72 h; Potency, µM (titrated, usually from 46.1 µM), usual class: cytotoxic; 400,000 compounds, 3.4% hits; AID 1347076; further: on the % scale 0 is the no-effect control and ±100 the full control effect; nearly all actives have a fitted effect of over 60% in size
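Cells of the MDR subline KB-V1 are plated, dosed with compound at multiple concentrations, and incubated 72 h at 37 degrees C; CellTiter-Glo is then added and luminescence read after 10 min.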
MCF10A rereplic: induces DNA re-replication in MCF 10a normal breast cells; MCF 10A DNA re-replication, Hoechst nuclear intensity, 48 h; AID 624296; 350,000 compounds, 2.9% hits; Potency, µM (series often up to 46.1 µM), for the others: top-dose activity, positive = re-replication, usual class: activators; further: % of control where 0% means no effect; nearly all actives have a fitted effect of over 50% in size
An asterisk follows results filed as active; i = inactive; ? = inconclusive; nt = not tested or not shown. Hits are enriched below; roughly 8% of the tested compounds scored in any of these assays. The call rests on the fitted dose curve; in most records, active means well fitted curve in the direction sought with a large enough effect; inconclusive means small, poorly fitted or top-dose-only effect, or another doubt; inactive means no such curve, though single readings can be large; an effect the other way counts as inactive or inconclusive. Potency means the concentration at half of the fitted maximal effect.

SMILES | KB-3-1 tox | HT1080 IDH1KD tx | SW480 rereplic | HT1080-NT tox | KB-V1 cytotox | MCF10A rereplic
CN(C)C(=O)CNc1ccn2nc(-c3cccc(OCCN4CCOCC4)c3)cc2n1 | i | 14% | nt | -1% | i | nt
COc1cc(CNCc2c[nH]c3ccccc23)cc(OC)c1 | i | -21% | 6% | ? | 7.3µM* | ?
CCOC(=O)N1CCc2c(sc(NC(=O)CCS(=O)(=O)c3ccccc3)c2C(N)=O)C1 | i | 1% | -10% | 1% | i | ?
CCOc1cc(NS(C)(=O)=O)c(OCC)cc1NC(=O)c1cccs1 | ? | 6% | 1% | 4% | 9.2µM* | 6%
Cc1ccccc1NS(=O)(=O)c1cc(C(=O)Nc2cccc(N(C)S(C)(=O)=O)c2)ccc1C | i | ? | 8% | ? | i | 15µM*
Cc1cc(C(=O)COc2cccnc2[N+](=O)[O-])c(C)n1Cc1ccco1 | ? | 21µM* | ? | ? | ? | ?
COc1cc(OC)c(NC(=O)CCn2cccn2)cc1Cl | i | nt | nt | nt | i | nt
Cc1cccc(Nc2nc(N)c([N+](=O)[O-])c(NCCO)n2)c1 | i | -1% | -14% | 0% | i | -1%
Cc1cc(C)n2cc(CSc3nc4cc(Cl)ccc4o3)nc2n1 | i | 2% | -7% | 2% | i | 1%
COc1ccc(C(=O)Nc2nnc(S(=O)(=O)N3CCN(c4ccc(C)cc4)CC3)s2)cc1 | i | nt | nt | nt | i | nt
COc1ccc(C=CC(=O)c2ccc(OC)c(OC)c2)cc1O | ? | 21µM* | nt | -11% | ? | nt
CC(C)C[C@@H](CN1CCCC1CN1C(=S)NC[C@@H]1Cc1ccc(O)cc1)N1C[C@H](Cc2ccc(O)cc2)N(CC2CCCCCC2)C1=S (some centres undefined) | ? | ? | 4% | 23µM* | ? | ?
O=C(Oc1ccc(=O)n(-c2ccccc2)n1)c1ccc(Cl)cc1 | i | 14% | -1% | 8% | i | -8%
Oc1ccc(/C=N/NC(=S)Nc2cccnc2)c(O)c1O | i | 4% | 2% | 4% | i | -14%
CC1CCCN(c2nc3c(c(=O)n(C)c(=O)n3C)n2CCSc2nc3ccccc3o2)C1 (centres undefined) | i | 0% | -17% | -1% | 2.6µM* | 3%
COc1ccccc1-c1noc(-c2ccccc2)n1 | i | 8% | -3% | 0% | i | 13%
CCCc1nnc(N2C(=O)c3oc4ccc(F)cc4c(=O)c3C2c2ccc(C(=O)OC)cc2)s1 (centres undefined) | i | nt | nt | nt | ? | nt
O=C(CCCCCn1c(=S)[nH]c2cc3c(cc2c1=O)OCO3)N1CCN(Cc2ccccc2)CC1 | i | -25% | ? | -14% | i | 21µM*
Clc1cccc(CSc2nnc(C3CCNCC3)o2)c1 | i | nt | nt | nt | i | nt
O=S1(=O)N=C(Oc2ccc3ccccc3c2)c2ccccc21 | i | nt | nt | nt | i | nt
C=C1NC(=O)c2cc(CN(C)c3ccc(C(=O)N[C@@H](CCC(=O)O)C(=O)O)s3)ccc2N1 | nt | nt | 2% | nt | nt | 19%
COC(=O)c1ccc(Sc2nnnn2-c2ccccc2)c([N+](=O)[O-])c1 | ? | ? | 10µM* | ? | ? | ?
Cc1ccc(N(C)S(=O)(=O)c2cccc(C(=O)Nc3nc4ccccc4[nH]3)c2)cc1 | ? | -27% | ? | -4% | 2.3µM* | ?
CC(=O)Nc1scc(C)c1-c1nc2ccccc2s1 | i | -26% | 191% | -20% | i | 21µM*
Nc1nc(Nc2cccc(C(F)(F)F)c2)nc(C(F)(F)F)n1 | i | ? | 10% | ? | i | 8%
O=C(O)c1ccc(-n2nncc2-c2ccco2)cc1 | i | 18% | -4% | 7% | i | -2%

Screening data (PubChem BioAssay)
